DAX1 StAR inh: DAX1 (NR0B1) inhibitors on StAR promoter, primary screen, cell-based, luminescence, SF-1 (NR5A1), full-length DAX-1. AID 652010, 2013. hit rate 1.1% among 370,000. inhibition, % at 6.8 µM. HEK293T StAR-luciferase reporter, SF-1/DAX-1 repression relief;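 active = inhibition above the mean over all tested compounds plus 3 SD, cut at about 3.6% in these data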;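 note: 0% = DAX-1 cells with DMSO and 100% = cells lacking DAX-1 with DMSO; higher inhibition means more luminescence from relief of DAX-1 repression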
hcDAF12 agonist: H. contortus DAF-12 nuclear receptor activators, primary screen, cell-based, luminescence, HEK293, lit1-tk-luc reporter | HEK293 hcDAF-12 lit1-tk-luc reporter; 0% DMSO, 100% Δ7-dafachronic acid | activation, % at 6.8 µM | hit rate 1.4% among 370,000;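 active = activation above the mean of all tested compounds plus 3 SD, cut at about 5.5% in these data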;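 note: 100% = response to 3 µM Δ7-dafachronic acid high control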
SMARCA2 activ: SMARCA2 (BRM) function activators, primary screen, cell-based, luminescence, high throughput; MG213 cells, MMTV-luciferase reporter, dexamethasone, overnight; activation, % at 9.1 µM; hit rate 1% among 370,000; AID 652017, 2013; in the data active = activation above about 7.8%;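 note: 0% = vehicle wells and 100% = reference activator wells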
hgDAF12 agonist: H. glycines DAF-12 receptor agonists, primary screen, cell-based, luminescence, HEK293, GAL4 fusion, UAS-luciferase; hit rate 1.8% among 370,000; AID 687014, 2013; Nuclear hormone receptor DAF-12 (Heterodera glycines), GAL4 fusion; activation, % at 6.8 µM; HEK293 GAL4-hgDAF12 UAS-luciferase reporter, agonist luminescence; normalized to butyrate control;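 active = activation above a cutoff set at the mean of all screened compounds plus 3 SD, cut at about 10% in these data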;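 note: 0% = DMSO wells and 100% = sodium butyrate wells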
ssDAF-12 act: S. stercoralis DAF-12 nuclear receptor activators, primary screen, cell-based, luminescence, HEK293, GRIP1 co-expression, lit1-tk-luc. activation, % at 6.8 µM. hit rate 1% among 370,000. HEK293 ssDAF-12/GRIP1 lit1-tk-luc reporter; % of 3 µM dafachronic acid response. Nuclear hormone receptor DAF-12 (Strongyloides stercoralis);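 active = activation above the mean over all tested compounds plus 3 SD, cut at about 0.9% in these data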;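 note: 0% = DMSO-only wells and 100% = 3 µM delta7-dafachronic acid wells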
* hit, by the source's call. Shown are actives, neighbours in structure and some others; about 4.2% of the full set was active somewhere.

Screening COc1cccc2sc(N(CCN(C)C)C(=O)/C=C/c3cccs3)nc12 returned DAX1 StAR inh 0, hcDAF12 agonist 0, SMARCA2 activ 6, hgDAF12 agonist 2 and ssDAF-12 act -1.
`CNc1nc(-c2ccc3c(c2)CCN3C(=O)c2cccc(F)c2)cs1` gave DAX1 StAR inh -1, hcDAF12 agonist 0, SMARCA2 activ 4, hgDAF12 agonist 11* and ssDAF-12 act -1.
Screening CC1Oc2ccccc2N(CC(=O)NCc2ccc3c(c2)OCO3)C1=O (stereo not drawn) returned DAX1 StAR inh 1, hcDAF12 agonist 2, SMARCA2 activ 1, hgDAF12 agonist 11* and ssDAF-12 act 0.
`O=C(Nc1ccc2c(c1)OCCO2)c1cccc(Cl)c1Cl` gave DAX1 StAR inh 2, hcDAF12 agonist 4, SMARCA2 activ 1, hgDAF12 agonist 12* and ssDAF-12 act 0.
`CC(C)Oc1ccc2c(=O)c(-c3ccccc3)coc2c1` gave DAX1 StAR inh 8.3*, hcDAF12 agonist 3, SMARCA2 activ 0, hgDAF12 agonist 14* and ssDAF-12 act 0.
c1ccc(Cc2nc3ccccc3s2)cc1 was read as DAX1 StAR inh -1, hcDAF12 agonist 5.8*, SMARCA2 activ 0, hgDAF12 agonist 8 and ssDAF-12 act 0.
`COC(=O)C[C@H]1C=C[C@H](NS(=O)(=O)c2cn(C)cn2)[C@@H](CO)O1` gave DAX1 StAR inh 2, hcDAF12 agonist 0, SMARCA2 activ 4, hgDAF12 agonist 1 and ssDAF-12 act -1.
Screening CN(C(=O)c1cccc(NC(=O)Cc2ccc(NC(=O)C3CCCN(C(=O)c4ccccc4)C3)cc2)c1)C1CC1 (stereo not drawn) returned DAX1 StAR inh 0, hcDAF12 agonist -2, SMARCA2 activ -6, hgDAF12 agonist -4 and ssDAF-12 act 0.
Screening CNC(=S)N/N=C/c1ccccc1Cl returned DAX1 StAR inh 0, hcDAF12 agonist -1, SMARCA2 activ 0, hgDAF12 agonist 0 and ssDAF-12 act -2.
`Nc1nc2ccccc2n1C(=O)c1ccccc1` gave DAX1 StAR inh 3, hcDAF12 agonist 5.6*, SMARCA2 activ 6, hgDAF12 agonist 12* and ssDAF-12 act 0.
For O=c1c(Cl)c(Nc2cccc(Cl)c2)cnn1-c1nc2ccccc2s1 the results were DAX1 StAR inh 3, hcDAF12 agonist 5.9*, SMARCA2 activ -2, hgDAF12 agonist 4 and ssDAF-12 act 0.
`CC(C)C1CC(N(C)C)=CC(=S)N1` (stereo not drawn) gave DAX1 StAR inh -4, hcDAF12 agonist -4, SMARCA2 activ -10, hgDAF12 agonist -8 and ssDAF-12 act -2.
`CCOC(=O)C1(CC2CCCCO2)CCN(Cc2nc3ccccc3nc2C)CC1` (stereo not drawn) gave DAX1 StAR inh -1, hcDAF12 agonist 4, SMARCA2 activ 3, hgDAF12 agonist 0 and ssDAF-12 act -1.
Screening O=C(c1ccccc1)c1ccc(N2CCCC2)cc1 returned DAX1 StAR inh 2, hcDAF12 agonist 2, SMARCA2 activ 5, hgDAF12 agonist 12* and ssDAF-12 act 0.
`Cc1ccc(C(c2c(C)nn(-c3ccccc3)c2N)c2c(C)nn(-c3ccccc3)c2N)cc1` gave DAX1 StAR inh 0, hcDAF12 agonist 0, SMARCA2 activ -2, hgDAF12 agonist 3 and ssDAF-12 act -1.
COc1ccc(CCNC(=O)COC(=O)C23CC4CC(CC(Br)(C4)C2)C3)cc1 was read as DAX1 StAR inh -2, hcDAF12 agonist -3, SMARCA2 activ -4, hgDAF12 agonist 0 and ssDAF-12 act -1.
Cc1ccc2nc(NC(=O)CSCC(=O)OCC(=O)c3ccc(Br)cc3)sc2c1 was read as DAX1 StAR inh -1, hcDAF12 agonist -3, SMARCA2 activ -10, hgDAF12 agonist -6 and ssDAF-12 act -2.
Screening COc1ncccc1-c1nnn(-c2ccccc2)n1 returned DAX1 StAR inh 3, hcDAF12 agonist 5.7*, SMARCA2 activ 8, hgDAF12 agonist 11* and ssDAF-12 act 1.3*.
O=C1C2C3C=CC(C4CC34)C2C(=O)N1/N=C/c1c[nH]c2ccccc12 (stereo not drawn) was read as DAX1 StAR inh 0, hcDAF12 agonist 6.0*, SMARCA2 activ -2, hgDAF12 agonist 10* and ssDAF-12 act 2.2*.
O=C(NC1CCCCN(Cc2cccc(Cl)c2)C1=O)c1cccc(F)c1 (stereo not drawn) was read as DAX1 StAR inh 0, hcDAF12 agonist -3, SMARCA2 activ -5, hgDAF12 agonist -2 and ssDAF-12 act -2.
Screening CCC1(CC)Nc2ccccc2C(=O)N1c1ccc(OC)cc1 returned DAX1 StAR inh 3, hcDAF12 agonist 3, SMARCA2 activ 6, hgDAF12 agonist 10 and ssDAF-12 act 1.
`COc1cc(C(=O)NCc2ccc3c(c2)OCO3)ccc1OCc1c(C)noc1C` gave DAX1 StAR inh 0, hcDAF12 agonist -1, SMARCA2 activ 2, hgDAF12 agonist 0 and ssDAF-12 act -1.
`CC(=O)c1ccc(NC(=O)c2noc(C(C)C)c2[N+](=O)[O-])cc1` gave DAX1 StAR inh 0, hcDAF12 agonist 1, SMARCA2 activ 2, hgDAF12 agonist 4 and ssDAF-12 act 0.
Screening CS(=O)(=O)NN1C(=O)c2ccccc2NC1c1c[nH]c2ccccc12 (stereo not drawn) returned DAX1 StAR inh 0, hcDAF12 agonist 6.2*, SMARCA2 activ 1, hgDAF12 agonist 3 and ssDAF-12 act 0.
For COc1cccc(C(=O)Nc2ccncc2)c1OC the results were DAX1 StAR inh 0, hcDAF12 agonist -1, SMARCA2 activ -4, hgDAF12 agonist -1 and ssDAF-12 act -1.
COc1ccc(C(=O)/C=C/Nc2cc(C)on2)cc1 was read as DAX1 StAR inh 4, hcDAF12 agonist 2, SMARCA2 activ 6, hgDAF12 agonist 12* and ssDAF-12 act 0.
For COc1ccc(/C=C2\SC(=O)N(CCC(=O)N(C)C3CCS(=O)(=O)C3)C2=O)cc1 (stereo not drawn) the results were DAX1 StAR inh 0, hcDAF12 agonist -1, SMARCA2 activ -1, hgDAF12 agonist -1 and ssDAF-12 act -1.
`CCOC(=O)C(c1nc2ccccc2[nH]1)n1c(-c2ccccn2)nc2ccccc21` (stereo not drawn) gave DAX1 StAR inh 2, hcDAF12 agonist 6.5*, SMARCA2 activ 0, hgDAF12 agonist 8 and ssDAF-12 act 0.
